In PubChem BioAssay (NCI):
Where “and” joins values, the source holds several entries; their conditions need not be identical. Identical values can stand only once. This is part of a sample that, as a whole, favours compounds with a hit. Of some 83,000 tested, about 20% had one in any assay.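 48-hour exposure, single concentration, 96-well plates; percent growth endpoint where 0 means no net growth. Active: below 10.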 Calls of active or inactive are those of the source.

Legend:
Assay in all cases: NCI-60 one-dose screen, 48 h (100 = growth as untreated, 0 = no growth, -100 = all killed)
Conditions in all cases: 10 µM unless noted
[1] = test system: DU-145 prostate
[2] = test system: MALME-3M melanoma
[3] = test system: MDA-MB-231 breast
[4] = test system: RXF 393 renal
[5] = test system: SF-268 CNS
[6] = test system: SF-295 CNS
[7] = test system: SF-539 CNS
[8] = test system: UACC-257 melanoma
[9] = test system: M14 melanoma
[10] = test system: K-562 leukemia

Measured: growth

O=C=NC(c1ccccc1)(c1ccccc1)c1ccccc1
inactive: [1] 106% | [2] 95.2% | [3] 97.5% | [4] 129% | [5] 104% | [6] 98% | [7] 110% | [8] 107% | [9] 101%

COc1c(/C(C)=N/N=c2sc(C(C)=O)nn2-c2ccc(Cl)cc2)c(Oc2ccccc2)c(OC)c2occc12
inactive: [1] 110% and 109% | [10] 93.9% and 101% | [2] 102% and 101% | [3] 107% and 101% | [4] 113% | [5] 101% and 87% | [6] 95.8% and 105% | [7] 103% and 93.7% | [8] 106% and 113% | [9] 113% and 96.2%

O=C(Cc1cccc2ccccc12)N/N=C/c1ccc2c(c1)CCC2
inactive: [1] 96.6% | [10] 17.3% | [2] 63.6% | [3] 75% | [4] 86% | [5] 82.3% | [7] 83% | [8] 87.3% | [9] 77.9%

Nc1ccn(C2OC(CO)C(O)C2O)c(=O)n1 (stereo not given)
inactive: [1] 24% and 12.2% and 114% | [3] 110% [middle of 4 runs] | [4] 90.6% and 33.4% and 134% | [5] 35.8% and 41.2% and 104%

C[N+](C)(C)CN1C(=O)c2ccccc2C1=O
inactive: [1] 113% | [10] 92% | [3] 114% | [4] 105% | [5] 110% | [7] 99.5% | [8] 97.8%

C=C1C(=O)O[C@H]2[C@H]1CC/C(COC(=O)NC1CCC(O)CC1)=C\CC[C@@]1(C)O[C@@H]21 (stereo not given in full)
inactive: [1] 38.7% and 28.8% | [2] 72.6% and 64.5% | [3] 60.8% and 62.4% | [4] 54% and 53.2% | [5] 93.2% and 91.5% | [6] 96.6% and 95.7% | [7] 71.9% and 63.2% | [8] 65.6% and 69.1% | [9] 85.4% and 71.4%

O=C(CCc1ccc(O)cc1)N/N=C/c1cc(Br)ccc1O
inactive: [1] 63.2% | [10] 15.4% | [2] 87.1% | [3] 59.7% | [4] 76.6% | [5] 48.3% | [7] 39.9% | [8] 55.5% | [9] 39.9%

CCN(CC)C(=O)c1cccnc1
inactive: [1] 119% | [2] 104% | [3] 106% | [4] 123% | [5] 108% | [6] 99.8% | [7] 99.8% | [8] 101% | [9] 103%

Nc1ccc2ccc(N)cc2c1
inactive: [1] 96.1% | [10] 57.3% | [2] 33.1% | [3] 62.1% | [4] 88.1% | [5] 84.3% | [6] 72.1% | [7] 107% | [9] 84.1%

CCC(=O)C(CC)c1cccc(OC)c1 (stereo not given)
inactive: [1] 114% | [2] 101% | [3] 111% | [4] 107% | [5] 120% | [6] 100% | [7] 115% | [8] 100% | [9] 101%

COc1cc2nc(N3CCC[C@@H](NC(=O)C4COc5ccccc5O4)C3)nc(N)c2cc1OC (stereo not given in full)
inactive: [1] 107% and 108% | [10] 97.1% and 94.1% | [2] 101% and 109% | [3] 104% and 106% | [4] 105% and 88.6% | [5] 105% and 103% | [7] 104% and 101% | [8] 93.5% and 92% | [9] 105% and 101%

CCCCCCCCCCCCCCCCOc1ccc(C)cc1
inactive: [1] 110% | [10] 108% | [2] 103% | [3] 100% | [4] 118% | [5] 114% | [7] 93.2% | [8] 111% | [9] 111%

CCCCCCCCCCCCOc1ccccc1C=O
inactive: [1] 111% | [10] 83.7% | [3] 102% | [4] 110% | [5] 97.5% | [6] 99% | [7] 102% | [8] 96.8% | [9] 101%

CN1CCN(CCC=C2c3ccccc3Sc3ccc(S(=O)(=O)N(C)C)cc32)CC1
active: [10] 1.04% and -15.5% | [8] -83.1% and -57.7% | [9] -67% and -79.2%
-13.1% (active) and 40.5% (inactive): [2]
inactive: [1] 88.1% and 101% | [3] 42.8% and 69.3% | [4] 30.4% and 60%

COc1ccc2ccccc2c1/C=N/N1CCCCC1
inactive: [1] 108% | [10] 91.5% | [3] 99.4% | [4] 100% | [6] 96.4% | [7] 89.5% | [8] 99.7%
